Compound activity as filed in PubChem.
Sa growth inh – S. aureus growth inhibition at 42 and 30 °C, primary screen, LtaS inhibitor project, RN4220, two temperatures | OD600, 20 h, 42 °C; stronger effect = lower value | relative growth, % (concentration not given with the values) | hit rate 0.53% among 170,000;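 active = relative growth at most 50% at the other temperature and 20+ points below 30 °C, or under 10% at both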
S aureus helic – inhibitors of S. aureus replicative helicase, primary screen, biochemical, fluorescence unwinding readout; replicative DNA helicase (DnaC/DnaB), Staphylococcus aureus; purified S. aureus helicase, fluorescence unwinding assay; hit rate 0.05% among 120,000; AID 485395, 2010; inhibition, % (concentration not given with the values); in the data active = inhibition above about 25%, passing the limit was not always enough;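 note: 0% = mean of negative control wells and 100% = mean of positive control wells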
Numbers without * were called inactive; / = not tested or not shown; ! = a repeat was not active. Compounds with a hit are over-represented: about 0.52% of the library has one in this group of screens.

SMILES | Sa growth inh | S aureus helic
CC(C)CC1C(C#N)=C(N)OC2=C1C(=O)CCC2 (centres undefined) | / | -4
COCCNC(=O)c1c[nH]n2c(=O)c(Cc3ccc(Cl)cc3)c(C)nc12 | 79 | 14
COC(c1cccs1)c1c(C)[nH]c2ccccc12 (centres undefined) | 2.0* | -8
CC(C)Sc1ncc(Cl)c(C(=O)Nc2nnc(C(C)C)s2)n1 | 97 | /
CC1CCCCN1C(=O)Nc1c[nH]c2ccccc12 (centres undefined) | 2.7* | 6
Cc1cc(=O)[nH]c(SCc2nc(-c3cccs3)no2)n1 | 95 | -25
CCc1cccc(NC(=O)CN(C2=NC3CS(=O)(=O)CC3S2)c2cccc(C)c2)c1 (centres undefined) | 113 | -17
O=c1[nH]c2ccccc2c(=O)n1C1CCCCC1 | 95 | /
CN1C(=O)/C(=N\N=c2\sc3ccccc3n2C)c2ccccc21 | 80 | -58
CCCCn1cnc2cc(NCc3ccccc3Cl)ccc21 | 1.0* | /
C/C(=N\OC(=O)c1ccc(C(F)(F)F)cc1)c1cc[nH]c1 | 91 | 13
CS(=O)c1sc(Br)c2c1C(=O)CC(C)(C)C2 (centres undefined) | 94 | /
Cc1c(CCC(=O)NCc2ccc3c(c2)OCO3)c(=O)oc2cc3occ(C(C)(C)C)c3cc12 | 99 | -16
Cc1c2oc3c(C)ccc(C(=O)OC(C)C4NC(=O)C(C(C)C)N(C)C(=O)CN(C)C(=O)C5CCCN5C(=O)C(C(C)C)NC4=O)c3nc-2c(C(=O)OC(C)C2NC(=O)C(C(C)C)N(C)C(=O)CN(C)C(=O)C3CCCN3C(=O)C(C(C)C)NC2=O)c(N)c1=O (centres undefined) | -0.6* | /
Cc1sc2c(c1C)c(=O)n(-c1ccc(Cl)cc1)c(=O)n2CC(=O)N1CCCCC1C (centres undefined) | 116 | 0
CN1CCC(N(C)C2CCN(Cc3ccccc3)CC2)CC1 | 96 | 7
O=C(Cc1ccc(F)cc1)N1CCC(c2nc3c(nnn3Cc3ccc(Cl)cc3)c(=O)[nH]2)CC1 | 6.4* | /
O=C(O)/C=C/C(=O)Nc1ccc(SC(F)(F)F)cc1 | 100 | -20
COc1ccc(Nc2cc(C(=O)NCCCN3CCCC3)c3ccccc3n2)cc1 | 98 | -10
Cc1ccc(-n2nnnc2S(C)(=O)=O)c(C)c1 | 76 | 12
O=C(Nc1ccc2ccccc2c1)C1CC(=O)N(C2CCCCC2)C1 (centres undefined) | 95 | 0
Oc1ccccc1CNc1ccc(F)c(Cl)c1 | 87 | -8
Cc1cccc(NC(=O)c2cc3sccc3n2C)c1C | 99 | 18
CCn1c(C(=O)N2CCCC(C(=O)NC(C)c3ccc4c(c3)OCCO4)C2)cc2sccc21 (centres undefined) | 103 | -9
O=C(Nc1ccc(Cl)c(Cl)c1)Oc1ccc(NC(=O)c2ccco2)cc1 | 3.7* | -2
SMILES | Sa growth inh | S aureus helic
CCn1cc(C(=O)O)c(=O)c2cc(F)c(N3CCN(C)CC3)cc21 | -0.9* | -28
N#Cc1cc(C(=O)O)c(N)[nH]c1=O | 77 | 16
NC(=S)NNc1ccc(F)cc1 | 70 | 18
Cc1ccc2c(c1)c1c3n2CC(O)CN=C3CCC1 (centres undefined) | 93 | 20
c1ccc(-c2cccc(-c3ccccn3)n2)nc1 | 2.4* | 12
c1ccc(-c2csc3ncnc(NCCCn4ccnc4)c23)cc1 | 81 | /
CCC1CCCCN1C(=O)Cn1cc(S(=O)(=O)N(C)C)ccc1=O (centres undefined) | 97 | 29*
Cc1ccc(N(c2ccc(C)cc2)c2cccnc2)cc1 | 5.5* | 7
CC(C)N=C(N)/N=C(\N)Nc1ccc(Cl)cc1 | 94 | /
Cc1onc(-c2ccccc2)c1C(=O)NC12CC3CC(CC(C3)C1)C2 | 93 | -7
CCC(CC)NC(=O)C(C)Nc1nc2ccccc2s1 (centres undefined) | 95 | -4
CS(=O)(=O)c1ccc(Cl)c(S(C)(=O)=O)c1 | 98 | 7
Cc1occc1-c1n[nH]c(=S)o1 | 85 | 9
COc1ccc(CNC(=O)Cn2cnc3ccccc32)cc1OC | 82 | 41*
Cc1cc2cc(CNc3ccc(N4CCCC(O)C4)cc3)c(=O)[nH]c2cc1C (centres undefined) | 91 | -14
CCOc1cc(/C=C2/SC(=S)N(C(CC)C(=O)O)C2=O)ccc1O (centres undefined) | 80 | -2
CCOC(=O)c1sc2nc(C)nc(SCc3nnc(-c4ccc(Cl)cc4)o3)c2c1C | 75 | -12
Cc1ccc(C(c2c(O)ccc3ccccc23)N2CCOCC2)o1 (centres undefined) | -0.6* | 10
O=C(COC(=O)CC1CCCC1)Nc1nnc(-c2ccccc2)o1 | 21 | 2
O=c1[nH]c(=O)n([C@H]2C[C@H](O)[C@@H](CO)O2)cc1F | -0.6* | /
Clc1nnc(-c2ccccc2)c(-c2ccccc2)n1 | -0.6* | /
CCSc1nc2ccccc2n1C(=O)c1ccc(Cl)cc1 | 74 | -14
COc1ccc(C(=O)NC(=S)Nc2ccc(NC(=O)c3ccco3)cc2)cc1Cl | 112 | 1
CC1CC(C)CN(C(=O)COC(=O)c2ccccc2NS(=O)(=O)c2ccc3c(c2)OCCO3)C1 (centres undefined) | 102 | -2
CCN1CCN(Cc2ccc(NC(=O)c3cc4ccc5cccnc5c4[nH]3)cc2)CC1 | 101 | 91*
SMILES | Sa growth inh | S aureus helic
Cc1cccc(C(=O)Nc2cc3c(cc2C)n(C)c(=O)n3C)c1 | 80 | /
O=C1NC(=O)c2ccc3c4c(ccc1c24)C(=O)N(c1ccccc1)C3=O | 5.5* | 24
O=C1C=C(c2ccccc2)C(=O)c2ccccc21 | 3.8* | /
Cc1nc2cc(O)c(O)cc2s1 | 84 | -10
CS(=O)(=O)c1ccc([C@@H](O)[C@@H](CF)NC(=O)C(Cl)Cl)cc1 | -0.4* | /
Cc1nnc(NC(=O)c2ccc(S(=O)(=O)N(CC(C)C)CC(C)C)cc2)o1 | 0.2* | 4
CC(=O)NC1(c2ccccc2)CCN(C(=O)c2cccs2)CC1 | 84 | 4
CC(C)N1C(=O)CSC1c1ccccc1 (centres undefined) | 102 | 10
CCC(C)S(=O)(=O)c1oc(-c2cccs2)nc1S(=O)(=O)c1ccccc1 (centres undefined) | 3.7* | /
C=CCNC(=O)c1ccc(Cl)c(S(C)(=O)=O)c1 | 71 | 0
N=c1n(CCN2CCCCC2)c2ccccc2n1CC(O)COc1ccc(Cl)cc1Cl (centres undefined) | 0.3* | /
CCCCNC(=S)Nc1ccc(OC)cc1 | 110 | -9
Cc1ccc(C)c(-c2nnc(NC(=O)c3ccccc3S(C)(=O)=O)o2)c1 | 2.0* | 6
COc1cccc(-c2nnc(SCCOc3ccccc3)n2C)c1 | 102 | -15
Oc1c(I)cc(Cl)c2cccnc12 | 1.3*! | 10
CCn1c(O)c(N=NC(N)=S)c2ccccc21 | 64 | 9
CN(C)c1ccc(/C=C2\SC(=O)NC2=O)cc1 | / | -22
CSc1nnc(COc2cccc(C)c2)n1C | 127 | 5
Cc1cc(C(=O)COC(=O)/C=C/c2ccco2)c(C)n1-c1ccc(F)cc1 | 105 | 4
Cc1cc(C)nc(N2NC(c3ccccc3)C(C#N)=C2O)n1 (centres undefined) | 123 | 0
O=C(Oc1c(Cl)cc(Cl)c2cccnc12)c1ccco1 | 1.7* | 32
Cc1cn(C2CC(O)C(CO)O2)c(=O)[nH]c1=O (centres undefined) | 81 | 16
CC(=O)Nc1ccc(C2SCCS2)cc1 | 95 | /
